In PubChem BioAssay (NCI):
About 83,000 compounds went through this panel and 20% of them were active in at least one assay; those are over-represented in the sample as a whole.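 Cell lines were cultured in 96-well plates, exposed to a single compound concentration, and assessed for percent growth 48 hours later.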 Calls of active or inactive are those of the source.

Each molecule was assayed on KM12 colon (assay: NCI-60 one-dose screen, 48 h (100 = growth as untreated, 0 = no growth, -100 = all killed)). Conditions: 10 µM unless noted.
Description: Growth inhibition of the KM12 human tumor cell line is measured as a screen for anti-cancer activity. Cells are grown in 96 well plates and exposed to the test compound for 48 hours. Compounds are tested at a single concentration, which is 10^-5 M for most compounds. The reported endpoint is percent growth (GI% or GIPRCNT), where numbers from 0 - 100% represent growth inhibition, and numbers from -100% - 0 represent cell death. For example, a value of 40 represents 60% growth inhibition. A value of 0 means no net growth occurred over the course of the experiment. A value of -40 indicates 40% of cells at the beginning of the experiment died by the end of the experiment. A value of -100 means all cells are dead at the end of the experiment.
NCI-60 Human Tumor Cell Lines Screen was performed using the standard one-dose NCI protocol, which is described in more detail at https://dtp.cancer.gov/discovery_development/nci-60/default.htm.
Compounds with GIPRCNT values below 10 were considered active. Activity score was based on GIPRCNT using the following formula: […]
Score is 0 for GIPRCNT values of 100 or above, 50 for GIPRCNT values of 0, and 100 for GIPRCNT values of -100.

Row | SMILES | growth
1 | NC1=C(C/C(N)=N\O)C(c2ccccc2Cl)c2c(ccc3ccccc23)O1 (stereo not given) | 67.5% (inactive)
2 | COc1cc2[nH]c(C(=O)c3cc(OC)c(OC)c(OC)c3)c(N)c2cc1C#CCO | 10.8% (inactive)
3 | CN1CCN(c2ccc3nc(-c4[nH]ncc4Nc4ncnc5[nH]ccc45)[nH]c3c2)CC1 | 10.2% (inactive)
4 | COc1cnc2c(c1)C(=O)c1c-2n(CCCNC(C)C)c(=O)c2cc([N+](=O)[O-])ccc12 | -39.8% (active)
5 | CC1(C)[C@@H](O)CC[C@]2(C)[C@H]3CC[C@@H]4[C@H]5[C@H](C(=O)/C=C/c6ccc(C(F)(F)F)cc6)CC[C@]5(CO)CC[C@@]4(C)[C@]3(C)CC[C@@H]12 | 68.7% (inactive)
6 | C=C(C)[C@@H]1CC[C@]2(C(=O)O)CC[C@]3(C)[C@H](CC[C@@H]4[C@@]5(C)C/C(=C/c6ccc(OC)cc6)C(=O)C(C)(C)[C@@H]5CC[C@]43C)[C@@H]12 | 21.3% (inactive)
7 | C=C(C)[C@@H]1CC[C@]2(CN)CC[C@]3(C)[C@H](CC[C@@H]4[C@@](C)(CCCN)[C@H](C(=C)C)CC[C@]43C)[C@@H]12 | 88.1% (inactive)
8 | O=C(O)/C(=C/c1ccc(O)cc1)c1ccccc1 | 107% (inactive)
9 | O=S(=O)(NCCNc1cc(-c2cn(-c3ccccc3)nc2-c2cccc(O)c2)ccn1)c1cccc(F)c1 | 31.1% (inactive)
10 | Cc1ccc(NC2CC(=O)N(c3c(C)cc(C)cc3C)C2=O)c(C)c1 (stereo not given) | 102% (inactive)
11 | NCCn1cc(-c2nc(-c3c[nH]c4ncccc34)cs2)c2ccccc21 | 73.4% (inactive)
12 | C[C@H]1OC(=O)/C=C/[C@@H](O)[C@@H](O)CCCCCCCC[C@@H]1O | 101% (inactive)
13 | CCc1ccc(-c2ccc(Nc3ccccc3)nn2)cc1S(N)(=O)=O | 40.6% (inactive)
14 | N#C/C(=C\c1ccc(-c2cccc(C(F)(F)F)c2)o1)c1nc(-c2ccco2)cs1 | 65.5% (inactive)
15 | COC(=O)[C@]12CC[C@@H](C)[C@H](C)[C@@H]1C1=CC[C@@H]3[C@@]4(C)C[C@@H](OC(C)=O)[C@H](O)[C@@](C)(COC(C)=O)[C@@H]4[C@H](O)C[C@@]3(C)[C@]1(C)CC2 | -75.4% (active)
16 | COc1ccc2[nH]cc(-c3nc(-c4c[nH]c5ncccc45)cs3)c2c1 | 25.3% (inactive)
17 | O=S(=O)(NCCNc1cc(-c2cn(-c3ccccc3)nc2-c2cccc(O)c2)ccn1)c1ccccc1 | 36.7% (inactive)
18 | Cn1cc(-c2csc(-c3cn(C(=O)OC(C)(C)C)c4ccccc34)n2)c2cccnc21 | 38.5% (inactive)
19 | COc1cccc(-c2nn(-c3ccccc3)cc2-c2ccnc(NCCNS(=O)(=O)c3ccc(Cl)cc3)c2)c1 | 28.5% (inactive)
20 | N=c1c(S(=O)(=O)c2ccccc2)cc2c(=O)n3ccccc3nc2n1C1CCCC1 | 98.5% (inactive)

Row | SMILES | growth
21 | c1ccc(CN2C(c3ccccc3)=Nc3ccccc3C2c2c[nH]c3ccccc23)cc1 (stereo not given) | 56.8% (inactive)
22 | Nc1c(C(=O)Nc2c(Cl)cccc2Cl)sc2nc3c(cc12)C(=O)CCC3 | 30.5% (inactive)
23 | CCOC(=O)c1ccc2c(c1)[n+](=O)c(C(=O)C1CCCS1)c(C(F)(F)F)n2[O-] (stereo not given) | -90.4% (active)
24 | C[C@H]1[C@@H]2[C@H]3CC[C@@H]4[C@@]5(C)Cc6c([nH]c7ccccc67)C(C)(C)[C@@H]5CC[C@@]4(C)[C@]3(C)CC[C@]23CO[C@]1(C)[C@@H](C(=O)/C=C/c1ccccn1)C3 | 93.2% (inactive)
25 | O=C1CNCCN1 | 110% (inactive)
26 | Nc1nc2c(c(=O)[nH]1)C(c1ccc3c(c1)OCO3)C=C(C(=O)O)N2 (stereo not given) | 110% (inactive)
27 | COc1cc(-c2cc(-c3nc4ccccc4[nH]3)[nH]n2)cc(OC)c1OC | 27% (inactive)
28 | O=c1[nH]c2c3ccncc3cc(-c3cccc(Cl)c3)c2c2cnccc12 | 34.7% (inactive)
29 | NCCn1cc(-c2nc(-c3c[nH]c4ncccc34)cs2)c2cc(Br)ccc21 | 65.2% (inactive)
30 | O=C1CN(c2ccccc2)C(=O)C1C(=O)Nc1ccc(Cl)c(Cl)c1 (stereo not given) | 17.2% [100 µM] (inactive)
31 | Cc1cc2nc3c4cc(Cl)ccc4n(CCN(C)C)c3nc2cc1C | 19.1% (inactive)
32 | Cc1csc(Nc2nc(-c3ccc(Cl)cc3)nc(C(Cl)(Cl)Cl)n2)n1 | 79.6% (inactive)
33 | COc1ccc(C(=O)/C=C/c2cc(-c3cc(OC)c(OC)c(OC)c3)n[nH]2)cc1OC | -86.7% (active)
34 | Cc1cc2nc3c4cc(O)ccc4n(CCN(C)C)c3nc2cc1C | 10.2% (inactive)
35 | COc1cc2c(cc1OC)C(=O)/C(=C/c1cc(-c3ccc4c(c3)OCO4)n[nH]1)C2 | -82.3% (active)
36 | Cc1ccc2oc(=O)cc(-c3sc(N4CCCCC4)nc3-c3ccccc3)c2c1 | 94.8% (inactive)
37 | CN(C)c1ccc(N=C2C=CC(=O)C=C2)cc1 | 97.1% (inactive)
38 | COC(=O)[C@]12CC[C@@H](C)[C@H](C)[C@@H]1C1=CC(=O)[C@@H]3[C@@]4(C)C[C@@H](O)[C@H](O)[C@@]5(C)COC(=C45)C[C@@]3(C)[C@]1(C)CC2 | 34.6% (inactive)
39 | Clc1ccc2[nH]cc(-c3nc(-c4c[nH]c5ncccc45)cs3)c2c1 | 23.3% (inactive)
40 | C=C(C)[C@@H]1CC[C@]2(C=NCCCNCCCCNCCCN)CC[C@]3(C)[C@H](CC[C@@H]4[C@@]5(C)CCCNC(C)(C)[C@@H]5CC[C@]43C)[C@@H]12 | 98.2% (inactive)
